We go through seven molecules from PubChem BioAssay (Tox21).

Test [1] can be described thus: Nuclear factor erythroid 2-related factor 2/antioxidant responsive element (Nrf2/ARE) small molecule agonists: luciferase reporter gene qHTS assay in human keratinocytes (AID 1919969). Note: nearly all actives have a fitted effect of over 35% in size. Note: potency is the fitted concentration of half-maximal effect. In general terms: Reporter assays use an easily measured gene product as a stand-in for the process of interest.
For test [2], the target named is Gonadotropin-releasing hormone receptor (Homo sapiens) (UniProt P30968). As to the kind of experiment: Human gonadotropin-releasing hormone receptor (GnRHR) small molecule agonists, calcium flux assay in GnRHR-HEK293 cells (AID 1920063). Note: nearly all actives have a fitted effect of over 35% in size. The gist of the method:
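Fluorescence kinetics (480 nm excitation, 540 nm emission; 3 min, 1 s steps) report calcium mobilisation in human GnRHR-HEK293 cells in agonist mode. Dye incubation: 1 h, 37 C.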
In general terms: Calcium assays in cells follow changes in intracellular calcium, usually with a dye or a luminescent sensor.

In test [3] the target is KiSS-1 receptor (Homo sapiens) (UniProt Q969F8). The test can be described thus: Human kisspeptin (KISS1R) small molecule agonists, calcium flux assay in KISS1R-HEK293 cells (AID 1920064; active = well fitted activation curve with a large enough effect in the repeat runs). The gist of the method:
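Measures KISS1R agonism through calcium-sensitive dye fluorescence in stably transfected HEK293 cells, read for 3 min after pin-tool compound delivery; 15-point titrations in triplicate.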

A short description of test [4]: G protein-coupled receptor (GPCR) small molecule agonists, calcium flux assay: HEK293 wild type cell line counter screen (AID 1920065). The gist of the method:
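Readout: fluorescence at 480 nm excitation/540 nm emission, sampled at 1 s intervals for 3 min. Cells had been cultured 18 h, then dye-loaded 1 h at 37 C before compound or ATP addition.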

Test [5] in a line: p53 small molecule agonists, cell-based qHTS assay with human liver microsomes (AID 1963577). The gist of the method: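 Compounds act here after metabolic activation: human liver microsomes and NADPH, both at 0.5 mg/mL final, were co-added to p53RE-bla cells. Incubation ran 16 h at 37 C, followed by LiveBLAzer detection.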
On the technique in general: Quantitative high-throughput screening tests each substance at several concentrations.

Test [6] can be described thus: p53 small molecule agonists, cell-based qHTS assay with human liver microsomes: qHTS cell viability counter screen (AID 1963579). Note: nearly all actives have a fitted effect of over 45% in size. Note: potency is the fitted concentration of half-maximal effect. The method, boiled down: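 Cells carrying the p53 response-element beta-lactamase reporter are treated for 16 h at 37 C with test compounds in the presence of human liver microsomes and NADPH (both 0.5 mg/mL final); ATP-based CellTiter-Glo luminescence then reports viability.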

Test [7] in a line: p53 small molecule agonists, cell-based qHTS assay with rat liver microsomes: qHTS cell viability counter screen (AID 1963580). Note: nearly all actives have a fitted effect of over 45% in size. The method, boiled down:
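HCT-116 p53RE-bla, 4,000 cells/well, 5 h pre-incubation; cpd + rat liver microsomes 0.5 mg/mL + NADPH 0.5 mg/mL (final); 16 h, 37 C; CellTiter-Glo, 30 min RT; luminescence.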

The target in test [8] is 5-hydroxytryptamine receptor 2A (Homo sapiens) (UniProt P28223). As to the kind of experiment: 5-hydroxytryptamine receptor 2A (HTR2A) small molecule antagonists, cell-based qHTS assay (AID 1963586). Note: nearly all actives have a fitted effect of over 45% in size. Note: potency is the fitted concentration of half-maximal effect. The method, boiled down:
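Antagonist-mode intracellular calcium assay: DOI (4 nM) added after 5 min compound pre-incubation at room temperature to dye-loaded HTR2A-CHO cells. Fluorescence followed for 3 min, sampled every second.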

Test [9] deals with Muscarinic acetylcholine receptor M1 (Homo sapiens) (UniProt P11229). As to the kind of experiment: Cholinergic receptor muscarinic 1 (CHRM1) small molecule antagonists, cell-based qHTS assay (AID 1963588). Note: nearly all actives have a fitted effect of over 40% in size. The method, boiled down:
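CHRM1-CHO calcium-flux assay, antagonist mode. Cells were seeded 18 h, dye-loaded 1 h at 37 C and given compound for 5 min at RT, then acetylcholine was added at 50nM. FDSS fluorescence was read 3 min; 15 concentrations, three runs.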

Test [10] has the same target. The test can be described thus: Cholinergic receptor muscarinic 1 (CHRM1) small molecule agonists, cell-based qHTS assay (AID 1963589). Note: nearly all actives have a fitted effect of over 35% in size. The method, boiled down:
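Each compound was tested at 15 concentrations across three independent runs on dye-loaded CHO cells stably expressing human CHRM1, reading intracellular calcium fluorescence kinetically at 1 sec intervals.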

Test [11] concerns the target D(2) dopamine receptor (Homo sapiens) (UniProt P14416). As to the kind of experiment: Dopamine D2 receptor (DRD2) small molecule agonists, cell-based qHTS assay (AID 1963594). Note: nearly all actives have a fitted effect of over 35% in size. The gist of the method: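 cAMP accumulation in DRD2-HEK293 cells measured by HTRF after 1 h detection; compounds added 10 min before NKH477 (200nM […]) forskolin-analogue stimulation, 30 min at room temperature, with Ro20-1724 present at 0.1 mM final.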

Test [12] shares this target. As to the kind of experiment: Dopamine D2 receptor (DRD2) small molecule antagonists, cell-based qHTS assay (AID 1963595; active = well fitted inhibition curve with a large enough effect in the signal ratio in the repeat runs, with a control signal flat; the % refers to the signal ratio; note: potency is the fitted concentration of half-maximal effect). The gist of the method:
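HEK293 cells stably expressing DRD2, preincubated with 0.1 mM Ro20-1724 and compounds 10 min, were stimulated with 200 nM NKH477 plus 12 nM quinpirole for 30 min at room temperature; cAMP measured by HTRF (665/620 nm).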

Test [13] can be described thus: p53 small molecule agonists, cell-based qHTS assay with rat liver microsomes (AID 1963578). The method, boiled down:
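Read-out is beta-lactamase reporter fluorescence (LiveBLAzer, 2 h, room temperature, dark) in p53RE-bla cells treated 16 h at 37 C with compound, rat liver microsomes and NADPH, both 0.5 mg/mL final.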

Test [14] is described as follows: p53 small molecule agonists, cell-based qHTS assay: qHTS cell viability counter screen (AID 1963581). Note: nearly all actives have a fitted effect of over 45% in size. The gist of the method: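 In the same plates used for the p53 bla reporter, HCT-116 cells given compounds for 16 h at 37 C received CellTiter-Glo; luminescence was recorded 30 min later at room temperature.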
Test [15] in a line: p53 small molecule agonists, cell-based qHTS assay (AID 1963582; active = well fitted activation curve with a large enough effect in the signal ratio in the repeat runs, not every such curve was filed as active; the % refers to the signal ratio). The gist of the method: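 Compounds are pin-transferred in DMSO onto p53RE-bla cells and incubated 16 h at 37 C. The B/G FRET beta-lactamase substrate is then applied for 2 h at RT and fluorescence recorded.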
The target of test [16] is 5-hydroxytryptamine receptor 2A (Homo sapiens) (UniProt P28223). The test can be described thus: 5-hydroxytryptamine receptor 2A (HTR2A) small molecule agonists, cell-based qHTS assay (AID 1963587). Note: nearly all actives have a fitted effect of over 30% in size. The gist of the method:
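Kinetic calcium-flux fluorescence (2 min, 1 sec intervals) after compound addition in agonist mode. HTR2A-CHO cells were cultured 18 h, then dye-loaded 1 h at 37 C.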

A short description of test [17]: cAMP Responsive Elements (CRE) small molecule agonists, cell-based qHTS assay (AID 1963590). The method, boiled down: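 Cell line: CRE-bla HEK 293T; medium DMEM/10% dialyzed FBS/0.1 mM NEAA/1 mM pyruvate/25 mM HEPES; 3 h compound exposure; beta-lactamase FRET readout after 2 h substrate loading at RT.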
Test [18] is described as follows: cAMP Responsive Elements (CRE) small molecule antagonists, cell-based qHTS assay (AID 1963591; active = well fitted inhibition curve with a large enough effect in the signal ratio in the repeat runs, not every such curve was filed as active; the % refers to the signal ratio). The gist of the method: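 Inhibition of NKH477-driven (0.25 uM final) CRE-beta-lactamase signal in HEK293T cells, 3 h compound exposure at 37 °C, detected by FRET substrate fluorescence.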
Test [19] has as its target Beta-2 adrenergic receptor (Homo sapiens) (UniProt P07550). As to the kind of experiment: Adrenergic beta2 receptor (ADRB2) small molecule antagonists, cell-based qHTS assay (AID 1963592). Note: series mostly up to about 92 µM; nearly all actives have a fitted effect of over 50% in size. The method, boiled down:
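Cells (CHO, stable ADRB2 overexpression) incubated 18-20hr at 37C; compounds added from DMSO; agonist mix (1nM isoproterenol, 100uM IBMX, 25uM Ro-20-1724) added; 0.5hr RT; d2-cAMP and anti-cAMP-cryptate added; 1hr RT; 665/615 nm read.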

Test [20] has the same target. The test can be described thus: Adrenergic beta2 receptor (ADRB2) small molecule agonists, cell-based qHTS assay (AID 1963593).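 Note: CHO cells stably overexpressing human ADRB2.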 The gist of the method: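 CHO cells stably over-expressing ADRB2 were plated overnight at 37C, then dosed with compounds plus a stimulation mix containing 100uM IBMX and 25uM Ro-20-1724 for 0.5hr at room temperature. cAMP was measured by HTRF competition, 1hr.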

SMILES strings stand for the structures. Inconclusive results are not listed. Active and inactive are the calls of the source. Unless noted, calls come from the whole dose curve.

KiSS-1 receptor (Homo sapiens), sequence (Q969F8 whole entry, looked up): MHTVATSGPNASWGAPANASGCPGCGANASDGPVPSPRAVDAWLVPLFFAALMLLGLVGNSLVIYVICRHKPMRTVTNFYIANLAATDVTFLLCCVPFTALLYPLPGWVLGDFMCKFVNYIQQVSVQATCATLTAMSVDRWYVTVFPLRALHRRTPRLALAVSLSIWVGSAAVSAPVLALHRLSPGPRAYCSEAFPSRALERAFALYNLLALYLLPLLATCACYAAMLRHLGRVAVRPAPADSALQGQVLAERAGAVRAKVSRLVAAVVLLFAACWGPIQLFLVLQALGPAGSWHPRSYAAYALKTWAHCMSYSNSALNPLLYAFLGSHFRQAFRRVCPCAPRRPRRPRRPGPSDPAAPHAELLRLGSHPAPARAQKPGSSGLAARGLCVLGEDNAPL
Muscarinic acetylcholine receptor M1 (Homo sapiens), sequence (P11229 whole entry, looked up): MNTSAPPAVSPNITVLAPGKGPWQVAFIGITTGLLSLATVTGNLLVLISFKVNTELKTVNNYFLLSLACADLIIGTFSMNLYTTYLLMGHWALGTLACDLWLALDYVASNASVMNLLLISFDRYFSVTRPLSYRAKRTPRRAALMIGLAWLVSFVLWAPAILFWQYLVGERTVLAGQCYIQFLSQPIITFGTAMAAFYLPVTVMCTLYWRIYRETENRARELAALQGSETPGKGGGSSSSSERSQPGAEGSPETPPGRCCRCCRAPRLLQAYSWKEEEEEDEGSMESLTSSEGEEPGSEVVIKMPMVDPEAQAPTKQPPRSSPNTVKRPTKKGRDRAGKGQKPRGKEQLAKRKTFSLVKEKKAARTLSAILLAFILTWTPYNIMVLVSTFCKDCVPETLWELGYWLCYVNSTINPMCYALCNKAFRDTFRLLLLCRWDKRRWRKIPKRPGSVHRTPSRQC
Beta-2 adrenergic receptor (Homo sapiens), sequence (P07550 whole entry, looked up): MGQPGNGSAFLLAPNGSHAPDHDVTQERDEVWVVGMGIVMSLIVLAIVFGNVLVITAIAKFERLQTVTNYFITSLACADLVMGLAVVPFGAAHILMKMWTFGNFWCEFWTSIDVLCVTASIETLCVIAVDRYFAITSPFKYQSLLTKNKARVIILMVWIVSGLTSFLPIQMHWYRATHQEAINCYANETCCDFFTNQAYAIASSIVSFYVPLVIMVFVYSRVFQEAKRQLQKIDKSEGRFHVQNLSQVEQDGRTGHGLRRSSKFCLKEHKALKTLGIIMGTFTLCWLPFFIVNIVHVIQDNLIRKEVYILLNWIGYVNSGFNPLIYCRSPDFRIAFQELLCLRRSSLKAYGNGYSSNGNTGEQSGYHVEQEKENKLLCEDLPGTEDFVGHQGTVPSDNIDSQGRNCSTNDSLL
D(2) dopamine receptor (Homo sapiens), sequence (P14416 whole entry, looked up): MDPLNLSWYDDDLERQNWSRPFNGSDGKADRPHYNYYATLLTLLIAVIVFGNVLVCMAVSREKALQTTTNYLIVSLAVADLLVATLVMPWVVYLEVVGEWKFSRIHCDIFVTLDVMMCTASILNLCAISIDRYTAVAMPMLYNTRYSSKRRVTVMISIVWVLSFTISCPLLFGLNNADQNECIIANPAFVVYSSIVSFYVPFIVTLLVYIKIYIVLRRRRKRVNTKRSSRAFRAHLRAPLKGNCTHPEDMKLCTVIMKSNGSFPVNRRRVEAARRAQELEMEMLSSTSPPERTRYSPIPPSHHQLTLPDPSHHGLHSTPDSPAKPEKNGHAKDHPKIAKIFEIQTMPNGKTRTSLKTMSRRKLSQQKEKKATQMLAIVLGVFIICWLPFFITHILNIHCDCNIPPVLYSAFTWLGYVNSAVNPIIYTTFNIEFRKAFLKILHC
5-hydroxytryptamine receptor 2A (Homo sapiens), sequence (P28223 whole entry, looked up): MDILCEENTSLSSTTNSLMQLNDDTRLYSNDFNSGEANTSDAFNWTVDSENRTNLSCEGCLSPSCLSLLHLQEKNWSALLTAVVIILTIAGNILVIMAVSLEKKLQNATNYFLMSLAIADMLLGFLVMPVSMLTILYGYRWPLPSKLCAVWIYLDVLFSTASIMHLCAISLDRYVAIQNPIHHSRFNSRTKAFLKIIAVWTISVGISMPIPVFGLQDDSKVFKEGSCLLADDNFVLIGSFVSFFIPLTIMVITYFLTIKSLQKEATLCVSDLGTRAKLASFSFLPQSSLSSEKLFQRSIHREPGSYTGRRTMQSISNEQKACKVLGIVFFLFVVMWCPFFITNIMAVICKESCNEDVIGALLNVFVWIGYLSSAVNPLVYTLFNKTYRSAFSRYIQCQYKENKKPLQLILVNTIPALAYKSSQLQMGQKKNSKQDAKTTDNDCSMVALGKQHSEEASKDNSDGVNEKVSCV
Gonadotropin-releasing hormone receptor (Homo sapiens), sequence (P30968 whole entry, looked up): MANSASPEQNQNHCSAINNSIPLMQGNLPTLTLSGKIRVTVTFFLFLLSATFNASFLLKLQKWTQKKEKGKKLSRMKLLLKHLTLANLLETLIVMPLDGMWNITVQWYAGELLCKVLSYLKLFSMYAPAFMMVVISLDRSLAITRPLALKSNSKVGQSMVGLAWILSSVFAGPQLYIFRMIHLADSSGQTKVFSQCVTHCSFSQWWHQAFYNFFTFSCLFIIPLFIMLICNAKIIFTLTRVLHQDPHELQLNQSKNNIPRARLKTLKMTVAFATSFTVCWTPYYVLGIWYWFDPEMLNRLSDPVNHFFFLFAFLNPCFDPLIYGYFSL

`NC(=O)C1(N2CCCCC2)CCN(CCCN2c3ccccc3CCc3ccc(Cl)cc32)CC1`: the Potency entry in [1], in [2], in test [3], in test [4], in test [5] and in test [6] was “inactive” throughout. Besides, the Potency entry in test [7], in test [9], in test [10] and in test [11] was “inactive” throughout. The Potency is 0.103 µM (active) in test [8] and 0.376 µM (active) in test [12].
On to `COC(=O)CC(C)CCC=C(C)C` (stereo not given), for which the values for the Potency in [1] and in test [6] were 68.6 µM (active) and 45.8 µM (active), respectively. Besides, the Potency entry in test [2], in [3], in [4], in [13], in test [14] and in test [15] was “inactive” each time. For the same molecule, the Potency entry in [8], in test [16], in [9], in [10], in test [17] and in [18] was “inactive” each time. The Potency entry in test [19], in [20] and in test [11] was “inactive” each time.
Turning to `O=[N+]([O-])c1ccc(O/N=C/c2cc(Br)c(O)c(Br)c2)c([N+](=O)[O-])c1`, the Potency in test [1] is 60.8 µM (active). In addition, the Potency result in test [2], in test [3], in [4], in test [13], in test [6] and in test [7] was “inactive” each time. In addition, the Potency entry in [8], in [16], in test [10], in [19], in test [11] and in test [12] was “inactive” each time.
Take `CCCCCCCCCCCC(=O)[O][Sn]([CH2]CCC)([CH2]CCC)[O]C(=O)CCCCCCCCCCC`: the Potency in test [1] is 33.5 µM (active). In addition, the Potency entry in test [2], in test [3], in test [4], in test [5], in [7] and in test [14] was “inactive” in each case. Moreover, the Potency result in [15], in test [8], in test [16], in [9], in test [10] and in test [17] was “inactive” in each case. Moreover, the Potency entry in test [18], in test [19], in test [20], in test [11] and in [12] was “inactive” each time.
Take `CCCCN(CCCC)C(=S)SSC(=S)N(CCCC)CCCC`: in test [1], the Potency was 1.52 µM (active). In addition, the Potency entry in test [2], in test [3], in test [4], in [13], in test [6] and in [14] was “inactive” each time. In addition, the Potency result in [15], in test [8], in test [16], in test [9], in [10] and in test [17] was “inactive” each time. The Potency result in [18], in [19], in test [11] and in test [12] was “inactive” throughout.
In the case of `CCC1OCC(COc2ccc(Oc3ccccc3)cc2)O1` (stereo not given), the Potency in [1] is 68.6 µM (active). For the same molecule, the Potency entry in test [2], in test [3], in [4], in test [5], in [14] and in test [15] was “inactive” each time. Also, the Potency result in test [8], in test [16], in test [9], in test [10], in test [17] and in [18] was “inactive” in each case. In addition, the Potency result in test [19], in test [11] and in test [12] was “inactive” in each case.
`O[Si](c1ccccc1)(c1ccccc1)c1ccccc1`: the Potency entry in test [1], in [2], in [3], in test [4], in test [13] and in test [6] was “inactive” in each case. Also, the Potency entry in [7], in test [14], in test [8], in test [16], in [9] and in test [10] was “inactive” throughout. The Potency result in test [17], in test [18], in [19], in [11] and in test [12] was “inactive” each time.
